The list is not random: actives were taken first. Their share in the collection is about 1.3%.
BJeLR viability = kills HRASV12-expressing BJeLR cells; BJeLR (HRASV12) viability, CellTiter-Glo ATP luminescence, 48 h; inhibition, % (test concentration not listed); 300,000 tested, 0.17% active; AID 1554; in the data active = inhibition above about 50%; inconclusive = no clear call, values can overlap the other calls
Sa RN4220 lethal = kills Staphylococcus aureus RN4220 | S. aureus RN4220 growth, OD600, 16 h | 330,000 tested, 0.33% active | inhibition, % (concentration not given with the values); in the data active = inhibition above about 85%;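 note: plate controls were untreated cells for no effect and reference antibiotic for full effect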
Sa ugtP lethal = kills S. aureus RN4220 lacking UgtP; S. aureus RN4220 ugtP deletion, OD600 growth, 16 h; 330,000 tested, 0.54% active; AID 1259309; growth inhibition, % (test concentration not listed); in the data active = growth inhibition above about 68%;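 note: plate controls were untreated wells for no effect and antibiotic for full effect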
3CLpro inhibitor = SARS-CoV 3CLpro protease inhibition | P0C6X7 | recombinant SARS-CoV 3CLpro, quenched FRET peptide cleavage | inhibition, % at 6 µM | 290,000 tested, 0.14% active; in the data active = inhibition above about 12%
PfHsp40 rescue = restores yeast growth despite PfHsp40 toxicity | S. cerevisiae expressing PfHsp40, growth rescue, ATP luminescence | growth rescue, % at 12.5 µM | 340,000 tested, 0.68% active; in the data active = growth rescue above about 28%, passing the limit was not always enough; inconclusive = no clear call, values can overlap the other calls;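 note: yeast W303a lacking pdr1 and pdr3 grown in galactose medium; growth measured after three days at 30 °C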
* = called active by the depositor; ? = inconclusive; / = not tested or not shown.

SMILES | BJeLR viability | Sa RN4220 lethal | Sa ugtP lethal | 3CLpro inhibitor | PfHsp40 rescue
C[C@H](NC(=O)COc1ccccc1)C(=O)OCC(=O)c1cc2ccccc2o1 | / | 3 | 1 | / | 1
COc1ccccc1C=Nn1c(N)c(S(=O)(=O)c2cccs2)c2nc3ccccc3nc21 | / | -1 | -25 | / | /
CCN(CC)S(=O)(=O)c1cccc(C(=O)N[C@H](C(=O)NCc2ccccc2F)C(C)C)c1 | 4 | 5 | 12 | 2 | 1
Cc1c(CCOC(=O)c2ccc(Cl)cc2Cl)sc[n+]1CC(=O)c1ccc(Br)cc1 | / | 52 | -19 | / | 0
Cc1cccc(C)c1NC(=O)CSc1nnc(NC(=O)CN2CCOCC2)s1 | 1 | 6 | 11 | 3 | 64*
N#Cc1c(Cl)nsc1NC(=O)c1ccccc1 | 16 | 78 | 81 | -2 | 217*
CCN1/C(=C/c2ccc3cc(C)cc(C)c3[n+]2CC)Sc2cc(C)ccc21 | / | 100* | 100* | -27 | -6
O=C(NCCCN1CCOCC1)c1cccnc1 | 11 | 1 | 2 | -6 | -1
O=[N+]([O-])c1ncccc1OCc1ccc(-c2ccccc2)cc1 | 1 | -1 | 89* | 2 | 1
CCc1nnc(NS(=O)(=O)c2ccc(NC(=S)NC(=O)c3ccc(F)cc3)cc2)s1 | -8 | 12 | 87* | 9 | 0
O=C(NCCSc1ccccc1)c1ccccc1F | -13 | / | / | -7 | -1
CN(Cc1cn(C)c2ccccc12)C(=S)Nc1cc(F)cc(F)c1 | -5 | -4 | 0 | 3 | 57*
O=C(c1ccc(CS(=O)Cc2cccc(Cl)c2)o1)N1CCN(C2CCCCC2)CC1 (stereo unspecified) | -19 | -3 | 95* | 1 | 0
O=C(Nc1cccc2ccccc12)NC1CCS(=O)(=O)C1 (stereo unspecified) | -2 | 5 | -6 | -2 | 1
CN=C(Nc1ccc(Br)cc1)SC1CC(=O)N(c2ccc(OC)cc2)C1=O (stereo unspecified) | -2 | -17 | -11 | 5 | 43*
COc1cnn(-c2ccccc2)c(=O)c1SCc1ccc(Cl)cc1Cl | -2 | -11 | 10 | 4 | 88*
Clc1ccc2c(c1)c1cc(Cl)ccc1n2CN1CCOCC1 | -5 | 62 | 84* | 5 | 367*
COc1ccc(Cn2c(SCc3cc(C)ccc3C)nc3cc(OC)c(OC)cc3c2=N)cc1 | -2 | 16 | -16 | 3 | 1
COC(=O)c1cc(OC)c(OC)cc1NC(=O)c1cnccn1 | 3 | 5 | 2 | 1 | /
CCCOc1c(Cl)cc(C=NO)cc1OCC | / | -3 | 93* | / | /
CC(NC(=S)NC1CCC(C(C)(C)C)CC1)c1ccccc1 (stereo unspecified) | 1 | -8 | -25 | 5 | 71*
O=C(CCl)N(c1ccccc1)c1ccccc1 | 21 | -1 | 13 | 0 | 1
CCOc1cc(C2C(C(=O)c3ccc(C)o3)=C(O)C(=O)N2CCc2ccccc2)ccc1O (stereo unspecified) | 8 | 18 | 48 | 1 | 77*
Cc1ccc(N=Nc2c(C)[nH]n(C(N)=S)c2=O)cc1C | -2 | 1 | 0 | 2 | -1
Cc1c(Cl)ccc2c(C(O)CBr)cc(-c3ccccc3)nc12 (stereo unspecified) | / | 41 | 96* | / | 12
SMILES | BJeLR viability | Sa RN4220 lethal | Sa ugtP lethal | 3CLpro inhibitor | PfHsp40 rescue
O=C(CCCc1ccccc1)NC1CC1 | -15 | 5 | 6 | 4 | 0
CCOC(=O)N1CCC(=NNC(=O)c2ccc(O)cc2)CC1 | -4 | -7 | -4 | 0 | 1
C[C@H](N)C(=O)NC[C@H]1O[C@@H](n2cnc3c(N)ncnc32)[C@H](O)[C@@H]1O | / | 3 | -3 | / | -2
CCCn1c(N)c(N(CCOC)C(=O)c2ccc(N3CCCC3=O)cc2)c(=O)[nH]c1=O | -2 | 2 | 7 | / | -2
CCOc1ccc(CCNC(=O)CCc2nc(-c3ccc(OC)cc3)no2)cc1OCC | 3 | 1 | 8 | 2 | 0
O=C1CC(O)(C(F)F)Oc2ccc3ccccc3c21 (stereo unspecified) | 15 | 1 | -13 | 3 | 0
CC(CCc1ccccc1)NC(=O)CN1CCc2ccccc2C1 (stereo unspecified) | 20 | 5 | 9 | 5 | -1
CC(C)(C)c1ccc(OCC(=O)NNC(=S)NC(=O)c2ccco2)c(Br)c1 | 8 | 99* | 98* | 2 | -1

Source: PubChem (several laboratories)
